Screening data deposited in PubChem BioAssay by Johns Hopkins Ion Channel Center.
This is a sample that favours compounds with a hit; in the whole collection about 1.6% have one here.
KCNQ2 inh: KCNQ2 (rat) channel inhibition; AID 2156; CHO-K1 KCNQ2, FluxOR thallium flux, 20 min; hits give low values; B-score at 10 µM; actives 1.1% (n = 310,000);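 active = fluorescence ratio B-score at most minus 3 library SDs, with starting brightness B-score within 2 library SDs, cut at about -5.5 in these data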
KCNQ2 pot: enhances the rat KCNQ2 potassium channel; AID 2239; actives 0.54% (n = 310,000); CHO-K1 KCNQ2, FluxOR thallium flux fluorescence; hits give high values; O88943; B-score at 10 µM;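 active = fluorescence ratio B-score at least 3 SD of library B-scores, with initial fluorescence B-score within 3 of them, cut at about 5.3 in these data; same plate scores as AID 2156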;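 note: B-score of peak minus minimum over baseline fluorescence ratio after K+ and Tl+ stimulus; positive B-score means potentiation of KCNQ2 with more thallium influx and brighter signal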
Kir21 conf inh: confirmation of mouse Kir2.1 potassium channel inhibitors | actives 41% (n = 2,300) | Tl flux remaining, % of negative control (hits give low values), % at 10 µM | Kir2.1-expressing cells, FluxOR thallium flux fluorescence; hits give low values | AID 2032 | shares compounds with KCNQ2 pot;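 active = Primary-screen hit whose thallium flux fell at least 3 control SD below untreated wells in both duplicates, with normal baseline fluorescence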;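 note: 0% = blank wells without stimulus and 100% = stimulated no-compound controls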
Target sequence (P35561 whole entry, looked up): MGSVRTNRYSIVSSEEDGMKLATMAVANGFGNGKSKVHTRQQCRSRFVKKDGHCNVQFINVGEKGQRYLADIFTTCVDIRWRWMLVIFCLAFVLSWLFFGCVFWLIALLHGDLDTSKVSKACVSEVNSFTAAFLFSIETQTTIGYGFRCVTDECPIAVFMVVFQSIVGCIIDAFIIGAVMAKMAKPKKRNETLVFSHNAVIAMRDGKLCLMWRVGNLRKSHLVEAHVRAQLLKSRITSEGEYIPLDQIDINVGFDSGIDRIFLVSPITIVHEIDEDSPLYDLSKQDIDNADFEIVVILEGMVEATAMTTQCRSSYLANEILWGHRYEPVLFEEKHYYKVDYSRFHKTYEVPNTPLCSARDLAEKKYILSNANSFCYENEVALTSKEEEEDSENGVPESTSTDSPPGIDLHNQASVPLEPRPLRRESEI
HEK293 Tl flux: parental HEK293 activity in Kir2.1 inhibitor counter-screen | shares compounds with KCNQ2 pot | parental HEK293 cells, FluxOR thallium flux fluorescence; 0% = unstimulated blank wells | FluxOR signal as % of negative control (100 = no effect), % at 10 µM | actives 19% (n = 2,300) | AID 2105;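 active = dye signal at least 3 control SD above or below untreated wells in both duplicates, raw fluorescence within 3, either direction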;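 note: percent is based on the flux ratio of peak minus minimum fluorescence over baseline F0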
CHO-K1 Tl ctr: parental CHO-K1 activity in KCNQ2 potentiator counter-screen; shares compounds with KCNQ2 pot; parental CHO-K1 cells, FluxOR thallium flux fluorescence; zero = vehicle mean+3SD, 100% = vehicle-minus-blank window; activity increase over 3SD of controls, % at 10 µM; actives 43% (n = 1,200);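 active = signal rise of at least 3 SD above the untreated control mean, in both duplicate wells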;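 note: counter screen of KCNQ2 potentiator hits so any rise reflects channel-independent effects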
KCNQ1 sel pot: tests whether KCNQ2 potentiators also act on human KCNQ1 | actives 28% (n = 1,200) | AID 2283 | CHO KCNQ1 stable, FluxOR thallium flux fluorescence; beyond 3SD, as % of vehicle-control signal | activation over 3SD threshold, % at 10 µM | shares compounds with KCNQ2 pot;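 active = fluorescence ratio rise of at least 3 SD of vehicle wells above their mean, in both replicate wells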;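 note: 0% = vehicle mean plus 3 SD and 100% = vehicle minus unstimulated blank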
KCNQ2 pot confirm: confirmation of rat KCNQ2 potassium channel potentiators. CHO-KCNQ2 cells, FluxOR thallium flux fluorescence. potentiation, less the hit threshold, % at 10 µM. actives 68% (n = 1,200). shares compounds with KCNQ2 pot. AID 2287;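 active = fluorescence ratio rising 3 SD or more over the vehicle control mean in both replicates, plus primary screen hit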;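 note: peak minus minimum thallium fluorescence divided by baseline after K/Tl stimulus; 0% = vehicle mean plus 3 SD and 100% = vehicle minus unstimulated blank difference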
Kir2-1 sel: tests whether KCNQ2 potentiators also affect mouse Kir2.1. shares compounds with KCNQ2 pot. HEK293 Kir2.1, FluxOR thallium flux fluorescence. activity over 3SD threshold, % at 10 µM. actives 2% (n = 1,200);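 active = fluorescence ratio rise of at least 3 SD above the vehicle-control mean, seen in both replicates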;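 note: 0% = vehicle mean plus 3 SD and 100% = vehicle minus no-stimulus blank window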
KCNQ2 W236L pot: KCNQ2 potentiators acting on retigabine-insensitive rat KCNQ2 W236L mutant; shares compounds with KCNQ2 pot; CHO KCNQ2-W236L, automated patch clamp current; current increase over 3SD of negative controls (%), hits give high values, % at 25 µM; actives 10% (n = 940); AID 2558;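 active = current increase at least 3 SD of the untreated controls above them in both duplicate recordings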
* marks the source's active call; other numbers are inactive results; i = inactive; x = no result given.

SMILES	KCNQ2 inh	KCNQ2 pot	Kir21 conf inh	HEK293 Tl flux	others
O=S(=O)(NCc1csc(-c2cccnc2)n1)c1ccc(Br)cc1	i	0.45	72.0%*	i
CCOc1ccccc1N(CC(=O)NCCSc1ccccc1)S(C)(=O)=O	i	x	x	x
Cc1nn(-c2ccccc2)c(N)c1-c1ccccc1	i	x	x	x
CCc1ccc(CCC(=O)Nc2ccc(C)cc2C)o1	i	6.01*	i	i	CHO-K1 Tl ctr=-8.2;KCNQ1 sel pot=-8.5;KCNQ2 pot confirm=1.0*;Kir2-1 sel=-36.2;KCNQ2 W236L pot=i
COc1ccc(S(=O)(=O)N2CCCCCC2)cc1NC(=O)c1c2c(nc3ccccc13)CCN(Cc1ccccc1)C2	i	x	x	x
O=C(COC(=O)c1ccccc1NCCO)NNC(=O)c1cccs1	i	0.67	x	x
CCc1ccc(NC(=O)C(=O)NNC(=O)c2cccc(OC)c2)cc1	i	6.36*	i	195.5%*	CHO-K1 Tl ctr=5.0*;KCNQ1 sel pot=-12.7;KCNQ2 pot confirm=4.9*;Kir2-1 sel=-20.8;KCNQ2 W236L pot=i
Cc1sc2ncn(CC(=O)NCC(=O)N3CCN(c4ccc(F)cc4)CC3)c(=O)c2c1C	i	1.45	x	x
O=c1c2cc(Cl)ccc2nc(-c2ccccc2)n1O	i	6.54*	i	325.5%*	CHO-K1 Tl ctr=5.6*;KCNQ1 sel pot=9.7*;KCNQ2 pot confirm=37.5*;Kir2-1 sel=-20.1;KCNQ2 W236L pot=i
O=C(NCCCN1CCOCC1)C(=O)NCc1ccc(Cl)cc1	i	x	x	x
CN(Cc1ccccc1)C(=O)CCC1CCN(S(C)(=O)=O)CC1	i	x	x	x
COc1ccc(NC(=O)C2CCCN(S(C)(=O)=O)C2)cc1OC (stereo not drawn)	i	1.6	x	x
COc1ccc(C(=O)Nc2cccc3c2CCCC3)c(OC)c1	i	0.11	x	x
O=S(=O)(NCc1csc(-c2cccs2)n1)c1ccc(Cl)cc1	i	x	42.5%*	i
CCOc1ccccc1NC(=O)C(NCCN(C)C)c1ccccc1 (stereo not drawn)	i	1.84	x	x
O=c1c(O)c(-c2cccs2)oc2ccc(Cl)cc12	i	14.5	i	i	CHO-K1 Tl ctr=-18.1;KCNQ1 sel pot=-16.5;KCNQ2 pot confirm=70.4*;Kir2-1 sel=-29.1;KCNQ2 W236L pot=24.4%*
CCC(C(=O)Nc1ccc([N+](=O)[O-])cn1)c1ccccc1 (stereo not drawn)	i	x	x	x
CCCn1cc(CN2CCC(N3CCC(C(=O)N4CCOCC4)CC3)CC2)c(C)n1	i	0.07	x	x
Cc1ccc(-c2nc3ccccc3c(=O)n2O)cc1	i	3.58	x	x
CCCc1nc(NCCCOCC)c2nnn(Cc3ccccc3)c2n1	i	0.36	x	x
COc1ccc(NC(=O)CSCC(=O)Nc2ccccc2N2CCCCC2)cc1	i	6.74*	x	x	CHO-K1 Tl ctr=18.7*;KCNQ1 sel pot=59.6*;KCNQ2 pot confirm=-21.9;Kir2-1 sel=-65.2
CC(=O)Nc1ccc2nc(NC(=O)COc3cccc(C)c3)sc2c1	i	0.55	x	x
CS(=O)(=O)N(CC(=O)N1CCc2ccccc2C1)c1ccccc1Br	i	x	x	x
NC(=NCCc1c[nH]c2ccccc12)NC(=O)c1ccc(F)cc1	i	0.4	34.5%*	i
CCN(CC)S(=O)(=O)c1ccc(C(=O)NCc2n[nH]c(=S)n2-c2ccc(Cl)c(Cl)c2)cc1	i	x	x	x
CN(C)S(=O)(=O)c1cccc(C(=O)OCC(=O)NC2CCCc3ccccc32)c1 (stereo not drawn)	i	1.33	x	x
Cn1c(=O)c2c(nc(CN3CCN(C(c4ccccc4)c4ccccc4)CC3)n2CCCO)n(C)c1=O	i	x	x	x
